From PubChem BioAssay AID720700 (The Scripps Research Institute Molecular Screening Center, 2013)
Screen size: about 370,000 compounds; about 3,100 (0.84%) were called active. The sample holds actives, similar compounds and a random draw of the others, so the mix is not that of the screen. Unmarked numbers belong to inactive results. Rule as the data show it: active = inhibition above about 9.5%; inactive = the rest.

biological target: 1-phosphatidylinositol 4,5-bisphosphate phosphodiesterase gamma-1 (Homo sapiens) (UniProt P19174); assay: blockers of human PLCG1 activity – biochemical, fluorescence, purified enzyme, primary screen (AID 720700); settings: purified PLC-gamma1, fluorogenic substrate, at 12.2 µM, active compounds read high
Sequence (P19174 whole entry, looked up): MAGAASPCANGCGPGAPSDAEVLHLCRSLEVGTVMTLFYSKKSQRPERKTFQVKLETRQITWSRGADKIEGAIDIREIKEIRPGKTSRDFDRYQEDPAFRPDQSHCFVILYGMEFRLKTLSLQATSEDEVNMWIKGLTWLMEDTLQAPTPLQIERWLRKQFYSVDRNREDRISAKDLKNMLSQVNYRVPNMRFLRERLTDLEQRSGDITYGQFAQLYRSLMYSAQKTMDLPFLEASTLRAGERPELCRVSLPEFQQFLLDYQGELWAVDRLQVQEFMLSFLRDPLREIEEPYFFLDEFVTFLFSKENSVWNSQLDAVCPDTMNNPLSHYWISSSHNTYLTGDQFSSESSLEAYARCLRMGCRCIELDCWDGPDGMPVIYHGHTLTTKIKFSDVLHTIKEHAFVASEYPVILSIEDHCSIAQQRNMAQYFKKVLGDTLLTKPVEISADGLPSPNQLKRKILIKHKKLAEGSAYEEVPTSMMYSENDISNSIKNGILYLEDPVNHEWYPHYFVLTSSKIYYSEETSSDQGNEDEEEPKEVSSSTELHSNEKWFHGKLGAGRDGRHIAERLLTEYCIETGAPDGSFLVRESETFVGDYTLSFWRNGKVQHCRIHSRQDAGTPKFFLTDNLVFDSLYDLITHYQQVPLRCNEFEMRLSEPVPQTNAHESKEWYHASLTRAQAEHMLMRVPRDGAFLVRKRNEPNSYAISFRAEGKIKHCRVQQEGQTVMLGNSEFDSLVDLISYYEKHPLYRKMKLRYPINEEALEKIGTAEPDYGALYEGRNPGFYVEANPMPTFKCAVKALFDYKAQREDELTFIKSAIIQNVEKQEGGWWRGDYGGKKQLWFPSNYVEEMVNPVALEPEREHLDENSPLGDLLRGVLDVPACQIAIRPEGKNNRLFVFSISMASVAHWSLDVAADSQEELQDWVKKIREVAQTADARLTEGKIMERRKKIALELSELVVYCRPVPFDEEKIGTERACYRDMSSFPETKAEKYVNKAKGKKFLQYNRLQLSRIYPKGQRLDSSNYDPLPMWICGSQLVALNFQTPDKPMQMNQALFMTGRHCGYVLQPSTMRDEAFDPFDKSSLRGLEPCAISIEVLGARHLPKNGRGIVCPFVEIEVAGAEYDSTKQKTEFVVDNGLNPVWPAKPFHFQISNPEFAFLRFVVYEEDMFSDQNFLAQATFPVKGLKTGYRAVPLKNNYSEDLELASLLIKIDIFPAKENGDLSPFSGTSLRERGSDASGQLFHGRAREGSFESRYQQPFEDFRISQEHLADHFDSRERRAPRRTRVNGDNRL

SMILES | inhibition
COc1cccc(CNC(=O)CNS(=O)(=O)c2ccc3nc(C)sc3c2)c1OC | 2.68%
NC(=O)C1CCN(C(=O)c2ccc3c(=O)n(Cc4cccc(Br)c4)c(=S)[nH]c3c2)CC1 | 4.14%
N#Cc1ccccc1OC[C@@H](O)CN1CCC(C(O)(c2ccccc2)c2ccccc2)CC1 | 2.31%
COc1ccnc(C(=O)N2CCC(Oc3cccnc3)CC2)c1 | 0.2%
COc1ccc(CN2C/C(=C/c3ccccc3)N3C(=O)C[C@@H](c4ccccc4)N=C23)c(OC)c1 | -7.12%
COc1ccccc1C(=O)N1C(CC(=O)Nc2ccccc2C)C(=O)NC2CCCCC21 (stereo not given) | 9.7% (active)
CN(C(=O)c1cccc(NC(=O)Cc2cccc(NC(=O)C3CCCN(C(=O)C4CC4)C3)c2)c1)C1CCC1 (stereo not given) | 0.32%
COc1ccc(C(=O)OCC(=O)Nc2ccc3[nH]c(=O)[nH]c3c2)c(OC)c1OC | 4.24%
C=C(C)C1CC23C(=O)C4(C(=O)c5ccccc5)C[C@@]5(C)CCC(CC2C1(C)C)(C4=O)C35OC (stereo not given in full) | -0.5%
COC(=O)[C@@]12CCCCC=C1N(CCc1ccc(Cl)cc1)C(=O)[C@H]2CC(=O)NCc1ccc(OC)c(OC)c1 | 2.08%
CCOc1ccc(-n2c(SCC(=O)Nc3cc(C)c(NC(=O)c4ccccc4)cc3OC)nnc2-c2cccc(Cl)c2)cc1 | -13.8%
Cc1cc(=O)[nH]c(SCC(=O)Nc2ccc(F)cc2F)n1 | 0.36%
CC(=O)c1ccc(N2CCN(CC(=O)Nc3ccccc3N3CCOCC3)CC2)cc1 | -2.41%
CC(c1ccc(N)cc1)c1cn(C)c2ccccc12 (stereo not given) | 0.79%
O=C(NCc1cccnc1)c1cc(C2CCCCN2C(=O)CCc2ccccc2)on1 (stereo not given) | 12.8% (active)
CC(C)CSc1nnc(-c2cccnc2)n1Cc1ccccc1 | 0.54%
N[C@@H](Cc1ccccc1)C(=O)N1CCC[C@@H]1C(=O)N1CCC2CCN(S(=O)(=O)c3ccccc3)CC21 (stereo not given in full) | 1.45%
CCCc1ccc(OCC(O)CN2CCN(C(=O)OCC)CC2)cc1 (stereo not given) | 8.68%
Cc1ccc(C(=O)NC2CCN(C(=O)N3CCOCC3)CC2)cc1 | 4.32%
COc1cccc(N2CCN(CC(=O)N(C)Cc3ccc(F)cc3)CC2)c1 | 0.54%

SMILES | inhibition
Cc1cc(C)n(S(=O)(=O)c2cccc([N+](=O)[O-])c2)n1 | 0.37%
Cc1nc2ccc(NC(=O)c3cccc(S(=O)(=O)N4CCOCC4)c3)cc2s1 | 14% (active)
O=C1CC[C@@]23CCCN2C(=O)CCC[C@H]3[C@H]1Cc1ccccc1 | 0.07%
CCCCN=C1N/C(=C\c2ccco2)C(=O)N1c1ccccc1 | -18.1%
COC(=O)Cc1ccc(NC(=S)NCc2ccco2)cc1 | 2.1%
COC(=O)C1CN(Cc2ccc(F)cc2)CCS(=O)(=O)N1Cc1ccc(Cl)cc1 (stereo not given) | -0.52%
COC(=O)C1CN(CCc2ccccc2)CCS(=O)(=O)N1Cc1cccc(Cl)c1 (stereo not given) | 0.86%
O=C(NCc1cccs1)C1CCN(S(=O)(=O)c2ccccc2[N+](=O)[O-])CC1 | 3.22%
CC(C)N1CCCCC(NC(=O)c2ccc3ccccc3c2)C1=O (stereo not given) | -1.22%
CC[C@@H](CCC(=O)N(c1ccccc1)c1ccccc1)C1CC1 | -1.13%
O=C(c1ccc2c(c1)OCO2)N1CCNc2ccccc2C1 | 9.9% (active)
CC(C)(C)OC(=O)NCCc1ccccc1/C=C/S(=O)(=O)NCc1ccc(F)cc1 | -0.15%
CCCCNc1ccc(C(=O)Nc2cccc(C)n2)cc1[N+](=O)[O-] | 16.8% (active)
C=CCNC(=O)C12CC3CC(C1)CC(C(=O)NCC=C)(C3)C2 | -0.37%
C=CCN1C(=O)[C@@H](CC(=O)NCCCOCCCC)[C@]2(C(=O)OCC)CCCCC/C=C/12 | -1.4%
O=C(CSc1ccccc1)Nc1cccc(S(=O)(=O)N2CCOCC2)c1 | 11.5% (active)
COC(=O)c1cccc(Cn2ccc3ccc(-c4ccc5ccn(C(=O)C6CCCCC6)c5c4)cc32)c1 | -51.3%
Cc1cccc(NC(=O)c2ccc(COc3ccccc3[N+](=O)[O-])o2)n1 | -0.91%
COc1cccc(/C=C2\CC3(OC(C)=O)CCCN2C3)c1 (stereo not given) | -1.03%
COC(=O)C[C@@H]1CC[C@@H]2[C@H](COc3ccc(NC(=O)c4cccc(F)c4)cc3C(=O)N2C)O1 | 12.8% (active)
